Test results published in PubChem BioAssay (NCI).
About 79,000 compounds went through this panel and 15% of them were active in at least one assay; those are over-represented in the sample as a whole. Activity calls are given as the source filed them. No stated cut-off is given here; in the data, active means growth inhibition above about 70%; inactive means the rest.

What was measured:
[1] = NCI Yeast Anticancer Drug Screen. Data for the rad50 strain (AID 155);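 further: 0% = growth of vehicle-only cultures of the same strain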; details: S. cerevisiae rad50 strain growth inhibition, active compounds read high
Outline: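 Cells are treated with compound, grown, and their growth is then scored against vehicle-only cultures of the same repair-deficient yeast strain.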

[2] = NCI Yeast Anticancer Drug Screen. Data for the mec2-1 strain (AID 157); details: S. cerevisiae mec2-1 strain, active compounds read high
Outline: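 Compounds were applied to mec2-1 yeast cells. Their growth was then compared with that of vehicle-treated cultures to give growth inhibition.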

[3] = NCI Yeast Anticancer Drug Screen. Data for the sgs1 mgt1 strain (AID 161);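 further: 0% = growth of cultures given vehicle only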; details: S. cerevisiae sgs1 mgt1 strain, active compounds read high
Outline: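 Yeast cells carrying a defined DNA-repair defect were exposed to test compounds. Growth inhibition was measured relative to vehicle-treated controls.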

[4] = NCI Yeast Anticancer Drug Screen. Data for the cln2 rad14 strain (AID 165);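 further: 0% = growth equal to vehicle treated cultures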; details: S. cerevisiae cln2 rad14 strain, active compounds read high
Outline: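 Strain: cln2 rad14 yeast, altered in cell cycle control and DNA damage repair. Read-out: growth inhibition vs vehicle.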

[5] = NCI Yeast Anticancer Drug Screen. Data for the bub3 strain (AID 167); details: S. cerevisiae bub3 mutant strain, active compounds read high
Outline: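 Part of a panel of yeast mutants defective in DNA damage repair or cell cycle regulation. Each strain is grown with compound, and inhibition is calculated relative to solvent-treated cultures.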

[6] = NCI Yeast Anticancer Drug Screen. Data for the mlh1 rad18 strain (AID 175); details: S. cerevisiae mlh1 rad18 strain growth inhibition, active compounds read high
Outline: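 A repair-deficient yeast strain is exposed to test compound, and growth is scored relative to vehicle-treated controls.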

[7] = at 5.0 µM (retest, dose inferred, filed as 0.5)
[8] = at 50.0 µM (retest, dose inferred, filed as 5.0)

Measured: growth inhibition

O=C(NC(=S)Nc1ncc([N+](=O)[O-])s1)c1ccccc1C(=O)NC(=S)Nc1ncc([N+](=O)[O-])s1
active: [1]; [8] 78% | [3]; at 50.0 µM 80.5% | [5]; [8] 96% | [5]; at 50.0 µM 75.8% | [6]; [8] 87% | [6]; at 50.0 µM 79.7%
inactive: [1]; [7] -5% | [1]; at 50.0 µM 69.5% | [2]; [7] 9% | [2]; [8] 67% | [2]; at 50.0 µM 29.6% | [3]; [7] 19% | [3]; [8] 47% | [4]; [7] -6% | [4]; [8] 40% | [4]; at 50.0 µM 19.4% | [5]; [7] -6% | [6]; [7] 4%

CCCCOc1c(OCCCC)c(=O)c1=O
inactive: [1]; [8] 54% | [1]; at 50.0 µM -13.6% | [2]; at 50.0 µM -48.5% | [3]; [7] 14% | [3]; [8] 19% | [3]; at 50.0 µM -31.6% | [4]; [7] 37% | [4]; [8] 48% | [4]; at 50.0 µM 16.4% | [5]; [7] 54% | [5]; [8] 54% | [5]; at 50.0 µM -26.6% | [6]; [8] 55% | [6]; at 50.0 µM 40.5%
active: [1]; [7] 78% | [2]; [7] 88% | [2]; [8] 79% | [6]; [7] 78%

C1CCC(OC2CCCCO2)OC1 (configuration not stated)
inactive: [1]; [7] -2% | [2]; [7] -22% | [2]; [8] 36% | [2]; at 50.0 µM 21.2% | [3]; [7] -11% | [3]; [8] 56% | [3]; at 50.0 µM 62.1% | [4]; [7] -2% | [4]; [8] 66% | [4]; at 50.0 µM 65.2% | [5]; [7] -8% | [6]; [7] -9% | [6]; at 50.0 µM 66%
active: [1]; [8] 76% | [1]; at 50.0 µM 70.3% | [5]; [8] 71% | [5]; at 50.0 µM 77.3% | [6]; [8] 92%

O=S(=O)(Nc1ccnn1-c1ccccc1)c1ccc(N=Cc2c3ccccc3nc3cc(Cl)ccc23)cc1
active: [1]; at 50.0 µM 96.8% | [2]; at 50.0 µM 96.7% | [3]; at 50.0 µM 96.4% | [6]; at 50.0 µM 97.5%
inactive: [1]; [7] 22% | [1]; [8] 29% | [2]; [7] 12% | [2]; [8] 12% | [3]; [7] 10% | [3]; [8] 7% | [4]; [7] -1% | [4]; [8] -1% | [4]; at 50.0 µM 68.7% | [5]; [7] 17% | [5]; [8] 17% | [5]; at 50.0 µM 67.9% | [6]; [7] 10% | [6]; [8] 19%

COc1ccc(/C=N/Nc2ccccc2)cc1
inactive: [1]; [7] 7% | [2]; [7] -12% | [3]; [7] -6% | [4]; [7] -9% | [5]; [7] -17% | [6]; [7] 8%
active: [1]; [8] 97% | [1]; at 50.0 µM 98.5% | [2]; [8] 85% | [2]; at 50.0 µM 99% | [3]; [8] 97% | [3]; at 50.0 µM 98.9% | [4]; [8] 93% | [4]; at 50.0 µM 98.7% | [5]; [8] 97% | [5]; at 50.0 µM 99% | [6]; [8] 96% | [6]; at 50.0 µM 98.4%

CCCCCCCCCCCCCCCCCC(=O)OCC(O)COC(=O)CCCCCCCCCCCCCCCCC
inactive: [1]; [7] -2% | [1]; [8] -5% | [1]; at 50.0 µM -7.45% | [2]; [7] 1% | [2]; [8] -3% | [2]; at 50.0 µM 15.6% | [3]; [7] -3% | [3]; [8] -21% | [3]; at 50.0 µM -8.65% | [4]; [7] 0% | [4]; [8] -13% | [4]; at 50.0 µM 38.4% | [5]; [7] 4% | [5]; [8] 0% | [5]; at 50.0 µM 45.5% | [6]; [7] 2% | [6]; [8] -1% | [6]; at 50.0 µM 2.55%

CCCCCCC(C)OC(=O)/C=C/c1ccccc1 (configuration not stated)
inactive: [1]; [7] 4% | [1]; [8] 4% | [1]; at 50.0 µM 33.5% | [2]; [7] -2% | [2]; [8] 1% | [2]; at 50.0 µM 14.2% | [3]; [7] 5% | [3]; [8] 10% | [3]; at 50.0 µM 11.9% | [4]; [7] 0% | [4]; [8] 1% | [4]; at 50.0 µM 39.4% | [5]; [7] 2% | [5]; [8] 13% | [5]; at 50.0 µM 17.5% | [6]; [7] 19% | [6]; [8] -6% | [6]; at 50.0 µM 26.9%

CC(=O)Nc1ccc(/S(=N\S(=O)(=O)c2ccc(C)cc2)c2ccc(NC(C)=O)cn2)cc1 (configuration not stated)
inactive: [1]; [7] 0% | [1]; [8] 6% | [1]; at 50.0 µM 37% | [2]; [7] -2% | [2]; [8] 1% | [2]; at 50.0 µM 4.8% | [3]; [7] 0% | [3]; [8] 4% | [3]; at 50.0 µM 0.7% | [4]; [7] -8% | [4]; [8] 3% | [5]; [7] -3% | [5]; [8] 0% | [5]; at 50.0 µM -1.75% | [6]; [7] -2% | [6]; [8] 7% | [6]; at 50.0 µM -15.1%
active: [4]; at 50.0 µM 73.3%

Nc1ncnc2c1c(-c1ccccc1)cn2-c1ccc(Cl)cc1
inactive: [1]; [7] 5% | [1]; [8] 26% | [1]; at 50.0 µM 22.2% | [2]; [7] 2% | [2]; [8] 10% | [2]; at 50.0 µM 15.5% | [3]; [7] 16% | [3]; [8] 61% | [4]; [7] 0% | [4]; [8] 17% | [4]; at 50.0 µM 42.8% | [5]; [7] 8% | [5]; [8] 5% | [5]; at 50.0 µM -17.4% | [6]; [7] 5% | [6]; [8] 23% | [6]; at 50.0 µM 14.8%
active: [3]; at 50.0 µM 71.8%
